# According to PubChem BioAssay AID652044 (Broad Institute, 2013):
# Measured potencies and affinities stand elsewhere. Unmarked numbers belong to inactive results.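 How the source made its calls: active means cell-killing curve whose half-maximal dose falls at or below double the top accepted dose; inconclusive means flat fit with drops of 30 to 70%, or poor fit; inactive means the rest, including signal rises.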
# Experiment: viability loss in mouse NIH3T3 cells – cell-based, CellTiter-Glo luminescence, dry powder, cytotoxicity control for PglD inhibitor project, dose response (AID 652044)
# Settings: CellTiter-Glo ATP luminescence, 48 h; series mostly up to 26 µM; activity change, negative = cytotoxic: at the top concentration
row,Structure (SMILES),"activity change, negative = cytotoxic"
1,CO[C@@H]1CN(C)C(=O)c2ccc(NS(C)(=O)=O)cc2OC[C@@H](C)N(C(=O)C2CCOCC2)C[C@H]1C,8.99% [at 23.5 µM]
2,Cc1noc(C)c1NC(=O)Nc1cccc2c1O[C@H](CN(C)C(=O)Nc1cccc3ccccc13)[C@@H](C)CN([C@H](C)CO)C2=O,0.326%
3,CO[C@H]1CN(C)C(=O)c2cc(NC(C)=O)ccc2OC[C@@H](C)NC[C@@H]1C,5.85%
4,CC(=O)N[C@H]1CC[C@H](CC(=O)NCc2ccc(Cl)cc2)O[C@H]1CO,-2.34%
5,CCC(=O)Nc1ccc2c(c1)OC[C@@H](C)N(Cc1ccccn1)C[C@@H](C)[C@H](OC)CN(C)C2=O,6.56%
6,CC=Cc1ccc2n(c1=O)C[C@@H]1[C@@H](CO)[C@H](C(=O)NCCOC)[C@H]2N1Cc1nccs1 (mixture of isomers),7.23%
7,O=C(C[C@@H]1CC[C@@H]2[C@H](COC[C@@H](O)CN2Cc2ccc(F)cc2)O1)N1CCc2ccccc2C1,6.57%
8,COCC#Cc1cnc2c(c1)C(=O)N([C@@H](C)CO)C[C@H](C)[C@@H](CN(C)C(=O)C1CCC1)O2,-10.5%
9,C/C=C/c1cnc2c(c1)C(=O)N([C@@H](C)CO)C[C@H](C)[C@@H](CN(C)C(=O)c1cccnc1)O2,-12.1%
10,O=C(N[C@H]1C=C[C@@H](CC(=O)N2CCCCC2)O[C@H]1CO)c1ccc2c(c1)OCO2,-2.65%
11,O=C(C[C@@H]1C[C@@H]2c3cc(NC(=O)NC4CCCCC4)ccc3O[C@@H]2[C@@H](CO)O1)NCc1cccnc1,2.95%
12,C[C@H]1CN([C@@H](C)CO)C(=O)c2cccc(NC(=O)Nc3ccccc3)c2O[C@H]1CN(C)C,-4.25%
